Assay results published in PubChem BioAssay AID1159580 (chemical genetic matrix, 2015).
About 2,000 (36%) of roughly 5,500 compounds were called active. Not shown: some 18% with an inconclusive outcome. No stated cut-off is given here; in the data, active means normalized growth mostly below about 0.91 (no sharp cut-off); inconclusive means no clear call, values can overlap the other calls; inactive means mostly above about 0.92. This is one part of the list.

Experiment: chemical genetic growth profiling, strain panel (AID 1159580);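 further: tested at 20 µM; growth read once vehicle control cultures reached saturation at 30 °C; 1 = growth at the plate median or of vehicle wells; lower values mean less growth of the strain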
Details: S. cerevisiae deletion strains, growth OD

Measured: normalized growth

CC(SCc1ccccc1)C(=O)O (centres undefined)
inactive: locus YAL013W, strain DEP1, hits give low values 0.971 | locus YBR229C, strain ROT2, hits give low values 0.965 | locus YCL061C, strain MRC1, hits give low values 0.997 | locus YDL101C, strain DUN1, hits give low values 1 | locus YDL134C, strain PPH21, hits give low values 1 | locus YDR150W, strain NUM1, hits give low values 0.91 | locus YEL061C, strain CIN8, hits give low values 1.04 | locus YGR078C, strain PAC10, hits give low values 0.994 | locus YHR030C, strain SLT2, hits give low values 0.992 | locus YHR087W, strain rtc3, hits give low values 0.978 | locus YJL187C, strain SWE1, hits give low values 0.986 | locus YJR043C, strain POL32, hits give low values 0.981 | locus YJR075W, strain HOC1, hits give low values 0.965 | locus YKL190W, strain CNB1, hits give low values 1 | locus YLR039C, strain RIC1, hits give low values 1.02 | locus YLR058C, strain SHM2 (second series), hits give low values 0.988 | locus YLR085C, strain ARP6, hits give low values 1.01 | locus YLR262C, strain YPT6, hits give low values 1.02 | locus YML094W, strain GIM5, hits give low values 1.02 | locus YMR219W, strain ESC1, hits give low values 0.979 | locus YMR263W, strain SAP30, hits give low values 0.984 | locus YNL153C, strain GIM3, hits give low values 0.981 | locus YNL298W, strain CLA4 (second series), hits give low values 1.04 | locus YNL322C, strain KRE1, hits give low values 0.991 | locus YNR030W, strain Alg12, hits give low values 1 | locus YOL006C, strain TOP1, hits give low values 1.02 | locus YPL055C, strain LGE1, hits give low values 0.856 | locus YPL241C, strain CIN2, hits give low values 1 | locus YPR135W, strain CTF4, hits give low values 0.976
